This is a sample that favours compounds with a hit; in the whole collection about 0.48% have one here.
SRC1 inh: inhibits human SRC1 coactivator | HEK293 GAL4-SRC1 luciferase reporter, luminescence | inhibition, % at 3.6 µM | 360,000 compounds, 0.12% hits;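 active = inhibition above the campaign mean plus 3 SD, with each screening campaign given its own cutoff, cut at about 60% in these data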
SRC2 inh: human SRC2 (NCOA2) inhibition; 370,000 compounds, 0.17% hits; Q15596; AID 651957; inhibition, % at 9 µM; HEK293 GAL4-SRC2 luciferase reporter, luminescence;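 active = inhibition above the mean inhibition of all tested compounds plus 3 SD, set per campaign, cut at about 52% in these data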
SRC3 inh: inhibitors of human steroid receptor coactivator 3 (SRC3). HEK293 GAL4-SRC3 luciferase reporter, luminescence. inhibition, % at 3.6 µM. 360,000 compounds, 0.17% hits;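 active = inhibition above a per-campaign cutoff, the mean of all compounds plus 3 SD, cut at about 60% in these data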;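 note: higher means less SRC3-driven luciferase light from the GAL4 reporter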
LGR2 antag: Drosophila LGR2 receptor signaling inhibition | HEK293 LGR2, CRE-luciferase, bursicon-stimulated, 4 h | inhibition, % at 9.99 µM | 380,000 compounds, 0.35% hits | AID 720647;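 active = drop in luminescence signal, shown as inhibition above about 50% in the replicate tests, limit read from the data, passing the limit was not always enough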;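 note: agonist challenge used bursicon conditioned medium at about half maximal strength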
LRH-1 inv ag: suppresses constitutive activity of human LRH-1. O00482. HEK293T StAR-luciferase reporter, LRH-1 transfected, 24 h. inhibition, % at 3.6 µM. 360,000 compounds, 0.13% hits. AID 602396;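 active = inhibition above the mean inhibition of all tested compounds plus 3 SD, cut at about 73% in these data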
Target sequence (O00482 whole entry, looked up): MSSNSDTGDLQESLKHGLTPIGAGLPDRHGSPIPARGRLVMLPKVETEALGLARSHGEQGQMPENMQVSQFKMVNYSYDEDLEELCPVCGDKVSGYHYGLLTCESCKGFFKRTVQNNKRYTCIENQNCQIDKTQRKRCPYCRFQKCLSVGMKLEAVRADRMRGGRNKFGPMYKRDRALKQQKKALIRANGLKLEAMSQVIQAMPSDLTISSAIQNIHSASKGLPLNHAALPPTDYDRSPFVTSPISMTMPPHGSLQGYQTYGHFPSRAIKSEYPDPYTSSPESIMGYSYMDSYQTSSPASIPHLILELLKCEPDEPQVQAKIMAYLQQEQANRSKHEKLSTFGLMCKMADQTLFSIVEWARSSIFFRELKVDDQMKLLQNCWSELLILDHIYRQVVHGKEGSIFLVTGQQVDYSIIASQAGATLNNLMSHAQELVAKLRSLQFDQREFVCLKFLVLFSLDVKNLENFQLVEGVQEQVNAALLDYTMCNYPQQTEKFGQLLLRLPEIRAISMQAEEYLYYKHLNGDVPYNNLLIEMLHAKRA
Each line names hits and unclear results; the compound was inactive in the other large screens.

Cc1cc(=O)n2c3c(c4c(cc13)c(CN(C)C)cc(=O)n4C)OC2	SRC2 inh 58.0, LGR2 antag 105.1
O=C(CSc1nc(-c2cccs2)cc(C(F)(F)F)n1)NCCCn1ccnc1	none
COc1ccc(C=C2CS(=O)(=O)CC(=Cc3ccc(OC)cc3)C2=O)cc1	LGR2 antag active
CCC(=O)N1CC2(C1)CN(C(=O)Cc1ccccc1)[C@@H](CO)c1c2c2ccc(OC)cc2n1C	none (no result: SRC1 inh, SRC2 inh, SRC3 inh, LRH-1 inv ag)
C[C@H](CO)N1C[C@H](C)[C@H](CN(C)C(=O)Nc2ccc3c(c2)OCO3)Oc2ccc(NC(=O)Nc3ccc4c(c3)OCO4)cc2CC1=O	none (no result: SRC1 inh, SRC2 inh, SRC3 inh, LRH-1 inv ag)
COC(=O)c1cc2c(n1S(=O)(=O)c1ccc(C)cc1)C(=O)C(=O)c1[nH]cc(C(=O)OCc3ccccc3)c1-2	SRC1 inh 87, SRC3 inh 88 (no result: SRC2 inh, LGR2 antag)
Cc1ccc(-c2nc(-c3ccccn3)no2)cc1	SRC2 inh 75 (no result: LGR2 antag)
COc1ccc(Cl)cc1Nc1nc(-c2sc(NC(=O)C(C)(C)C)nc2C)cs1	SRC1 inh 72.4
CCCNC(=O)N(C)C[C@@H]1Oc2cc(-c3cncnc3)ccc2S(=O)(=O)N([C@H](C)CO)C[C@H]1C	none (no result: SRC1 inh, SRC2 inh, SRC3 inh, LRH-1 inv ag)
Cc1ccc(S(=O)(=O)N(C(=O)c2ccncc2)c2ccc(OC(=O)c3ccncc3)cc2)c(C)c1	none
CCc1ccc(-c2nc(CS(=O)CC(=O)NCc3ccccc3)c(C)o2)cc1 (centres undefined)	SRC2 inh 55.0
C[C@@H]1CN([C@H](C)CO)C(=O)c2cc(NS(=O)(=O)c3ccc(Cl)cc3)ccc2O[C@H]1CN(C)S(=O)(=O)c1cccs1	none (no result: SRC1 inh, SRC2 inh, SRC3 inh, LRH-1 inv ag)
CC=Cc1ccc2n(c1=O)C[C@@H]1[C@@H](CO)[C@H](C(=O)NCCC)N(C(=O)CC)[C@H]21 (mixture of isomers)	none (no result: SRC1 inh, SRC2 inh, SRC3 inh, LRH-1 inv ag)
CCCCNc1c(-c2ccc(OC)c(SC3CCCCC3)c2)nc2cc(C)ccn12	none
N#Cc1cc2c(nc1SCC(N)=O)CCCCC2	none (no result: LGR2 antag)
O=C(COC(=O)c1ccc[nH]c1=O)Nc1ccc(N2CCCCC2)cc1	SRC2 inh 87.4
C[C@@H]1CN([C@H](C)CO)C(=O)c2cc(NC(=O)CCCCCC(=O)Nc3ccccc3N)ccc2O[C@H]1CN(C)C(=O)Nc1ccc2c(c1)OCO2	none (no result: SRC1 inh, SRC2 inh, SRC3 inh, LRH-1 inv ag)
Cc1cccc(N(C(=O)CNC(=O)c2ccco2)C(C(=O)NC2CCCCC2)c2cccnc2)c1 (centres undefined)	none
C[C@H]1CCCCO[C@H](CN(C)Cc2ccc3c(c2)OCO3)[C@@H](C)CN([C@@H](C)CO)C(=O)c2cc(NS(=O)(=O)c3cccs3)ccc2O1	none (no result: SRC1 inh, SRC2 inh, SRC3 inh, LRH-1 inv ag)
Cc1ccc(-c2nc(-c3ccccn3)no2)cc1Cl	none (no result: LGR2 antag)
N/C(=N\OC(=O)c1ccc(Cl)cc1Cl)c1ccccn1	LGR2 antag 92.6
FC(F)(F)c1cc(C(F)(F)F)c2ccc(N3CCN(c4ccc(Cl)cc4)CC3)nc2n1	none (no result: LGR2 antag)
Nc1nc(N)c2cc(S(=O)(=O)c3cccc(C(F)(F)F)c3)ccc2n1	none
N/C(=N\OC(=O)c1ccc([N+](=O)[O-])cc1Cl)c1ccccn1	LGR2 antag 94.7
O=C1NC(=O)/C(=C\c2ccc(OCc3cccc(C(=O)O)c3)c(Cl)c2)N1	LGR2 antag 83.1
N/C(=N\OC(=O)c1cc(Br)ccc1Cl)c1ccccn1	none
Cc1ccc(C2=[N+]([O-])C3(CCCCC3=O)N(O)C2(C)C)cc1 (centres undefined)	SRC2 inh 78 (no result: LGR2 antag)
Cc1noc(C)c1S(=O)(=O)N(C)C[C@H]1Oc2ccc(NC(=O)CCCCCC(=O)Nc3ccccc3N)cc2CC(=O)N([C@@H](C)CO)C[C@H]1C	none (no result: SRC1 inh, SRC2 inh, SRC3 inh, LRH-1 inv ag)
CC(C)(C)OC(=O)NCc1ccc(CNC(=O)c2nc[nH]c2C(=O)NCc2ccccc2)cc1	none
CCn1c(Oc2ccccc2F)nc2c1c(=O)n(C)c(=O)n2C	SRC1 inh 68.4, SRC2 inh 59.3
CCOC(=O)CNC(=O)CSc1nnc(NC(=O)c2ccc(C)cc2)s1	LGR2 antag 72.7
Cc1cnc(NC(=O)CCCc2nc3ccccc3s2)s1	LRH-1 inv ag 83.5 (no result: LGR2 antag)
CNC[C@@H]1OCCCC[C@H](C)Oc2ccc(NC(=O)Nc3ccc(F)cc3)cc2C(=O)N([C@H](C)CO)C[C@@H]1C	none (no result: SRC1 inh, SRC2 inh, SRC3 inh, LRH-1 inv ag)
CN1CCN(C2=C(Cl)C(=O)c3ccccc3C2=O)CC1	LGR2 antag 72
C[C@H]1CCCCO[C@@H](CN(C)C(=O)c2ccncc2)[C@@H](C)CN([C@@H](C)CO)C(=O)c2cc(NC(=O)NC3CCCCC3)ccc2O1	none (no result: SRC1 inh, SRC2 inh, SRC3 inh, LRH-1 inv ag)
Cc1noc(C)c1NC(=O)Nc1ccc2c(c1)C(=O)N([C@@H](C)CO)C[C@@H](C)[C@@H](CN(C)Cc1ccc(C(=O)O)cc1)O2	none (no result: SRC1 inh, SRC2 inh, SRC3 inh, LRH-1 inv ag)
O=C(CSc1nc(-c2cccs2)cc(C(F)(F)F)n1)Nc1cc(OCC(F)(F)C(F)F)cc([N+](=O)[O-])c1	SRC1 inh 76
CC(=Cc1ccccc1)C=C1SC(=S)N(CCCC(=O)Nc2ccc(C(=O)O)cc2)C1=O	none
Cc1ccc(CC(=O)O/N=C(\N)c2ccccn2)cc1	none
C[C@@H]1CN([C@@H](C)CO)C(=O)c2cc(C3=CCCC3)cnc2O[C@H]1CN(C)S(=O)(=O)c1cn(C)cn1	none (no result: SRC1 inh, SRC2 inh, SRC3 inh, LRH-1 inv ag)
COc1cccc(C(=O)O/N=C(\N)c2ccccn2)c1OC	LGR2 antag 69.5
CCCC(=O)Nc1ccc(C(=O)N/N=C/c2ccc([N+](=O)[O-])o2)cc1	SRC1 inh 65, SRC3 inh 71, LRH-1 inv ag 83 (no result: LGR2 antag)
CCCC(=O)N1CC2(C1)CN(C(=O)C1CCC1)[C@H](CO)c1[nH]c3cc(OC)ccc3c12	none (no result: SRC1 inh, SRC2 inh, SRC3 inh, LRH-1 inv ag)
COc1ccccc1-c1ccc(C2[C@H]3CNC[C@@H]2N3S(=O)(=O)c2ccc(C)cc2)cc1 (some centres undefined)	none (no result: SRC1 inh, SRC2 inh, SRC3 inh, LRH-1 inv ag)
Cc1ccccc1S(=O)(=O)N1[C@H](C#N)[C@H](c2ccc(C#CC3CCCCC3)cc2)[C@H]1CO	LGR2 antag 76 (no result: SRC1 inh, SRC2 inh, SRC3 inh, LRH-1 inv ag)
COC(=O)COc1ccc(-c2nccc(-c3ccc(Br)cc3)n2)cc1	none
COc1ccc(/C=C2/SC(=S)N(CCC(=O)O)C2=O)cc1	SRC2 inh 84
N/C(=N\OC(=O)c1cccc([N+](=O)[O-])c1)c1ccccn1	none
CCCn1c(C)cc(C(=O)COc2ccc(C)nc2[N+](=O)[O-])c1C	none (no result: LGR2 antag)
CC[N+]1=C(C)C(C)(C)c2cc(C)ccc21	LGR2 antag 55.7
Cc1ccc(C(=O)O/N=C(\N)c2ccccc2)c(Cl)c1	LGR2 antag 97.1
O=C(O)c1cccc(COc2ccccc2Cl)c1	LGR2 antag 101.2
O=C(c1ccc(S(=O)(=O)N2CCCCC2)cc1)N1CCN(CCN2C(=O)c3cccc4cccc(c34)C2=O)CC1	LGR2 antag 77.1
